From PubChem
In the library only some 2.2% were active in any assay of this set; here they are far more common.
KKLEB tox = reduces viability of KKLEB cystic fibrosis airway cells; KKLEB CF airway cells viability, ATPlite luminescence, overnight; hits give low values; cells stimulated with P. aeruginosa culture filtrate; activity change (cytotoxicity), % at 5 µM; 360,000 tested, 0.36% active; AID 602141;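 active = corrected activity change at or below -50% at 5 µM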
CF NFkB inh = cystic fibrosis NF-kB activation inhibition; 360,000 tested, 0.86% active; KKLEB NF-kB-GFP reporter, PAF-induced, GFP fluorescence overnight; inhibition, % at 5 µM;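 active = at least 50% inhibition at 5 µM, scaled per plate between neutral and stimulator controls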;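 note: PAF is a Pseudomonas aeruginosa culture filtrate used as stimulus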
PPC-1+TRAIL kill = compounds killing PPC-1 cancer cells with TRAIL present (potentiator screen, no TRAIL-free arm); PPC-1 cells + TRAIL, ATPLite viability luminescence; 220,000 tested, 0.41% active; cell killing (% activity), % at 4 µM or 5 µM;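 active = cell killing above 50% in the first pass at 4 µM, then a duplicate retest at 5 µM averaging 50% or more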
C8 TRAIL sens = caspase-8 TRAIL sensitization; NB7+C8 cells + TRAIL, ATPlite viability luminescence; inhibition (viability loss, TRAIL sensitization), % at 10 µM; 360,000 tested, 1% active;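 active = compounds causing at least 50% loss of cell viability in the single-dose screen, relative to plate controls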
hiPSC survival = enhancers of human iPSC single-cell survival. hiPSC single-cell survival, ATPlite luminescence; 100% = ROCK inhibitor wells, 0% = DMSO. survival enhancement, % at 20 µM. 360,000 tested, 0.044% active. AID 602274; in the data active = survival enhancement above about 18%;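 note: cells exposed to compounds for 16 hours before the ATP read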
HIF-2a block = blocks HIF-2a reporter activity | 786-0 RCC cells HIF-2a reporter, luciferase luminescence, overnight | inhibition, % at 18.8 µM | 360,000 tested, 0.72% active | AID 624352;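 active = inhibition of the luminescence signal of 40% or more relative to plate controls, in a single-dose primary screen at 18.75 µM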
Large screens that a line does not name were inactive; ! = not confirmed by another sample.

CCCCCCc1cc2cc(-c3nnc(-c4ccccc4O)o3)c(=O)oc2cc1O	KKLEB tox -66.4
C=C/C(C)=C/CC1C(=C)CCC2C(C)(C(=O)O)CCCC12C (centres undefined)	none
N=c1c2c(ncn1CCCO)Oc1c(ccc3ccccc13)C2c1ccccc1 (centres undefined)	none
CSCCC(NC(=O)OC(C)(C)C)C(=O)Oc1ccc2c(=O)c(-c3ccc4c(c3)OCCO4)coc2c1 (centres undefined)	C8 TRAIL sens 55.7
O=c1c2ccccc2nc(N/N=C/c2c(O)ccc3ccccc23)n1O	C8 TRAIL sens 71
COc1cccc(/C=N/NC(=O)C(C)n2nc(C)c([N+](=O)[O-])c2C)c1O (centres undefined)	C8 TRAIL sens 55
COCCN1CC(C(=O)NCc2ncccc2C)CCC1=O (centres undefined)	none (no result: PPC-1+TRAIL kill)
Cc1cccc(Nc2nc(N)nc(CN3CCC(C(N)=O)CC3)n2)c1C	none
COc1cc(C(=O)Nc2nc3ccccc3[nH]2)ccc1OC(F)F	C8 TRAIL sens 47.5
COc1cccc(/C=N/Nc2ccc([N+](=O)[O-])cn2)c1O	KKLEB tox -91, CF NFkB inh 100, C8 TRAIL sens 60, HIF-2a block 78 (no result: PPC-1+TRAIL kill)
O=C(O)c1ccc(-c2ccc(-c3ccccc3)cc2)s1	HIF-2a block 70 (no result: PPC-1+TRAIL kill)
Cc1ccc(C(=O)Nc2cc(C(C)C)c(O)c(C(C)C)c2)cc1	none
COCCNc1ccc(S(=O)(=O)N2CCCC2)cn1	none
Cc1cc(C(=O)COC(=O)c2cccc(NS(C)(=O)=O)c2)c(C)n1CC1CCCO1 (centres undefined)	C8 TRAIL sens 58.8 (no result: PPC-1+TRAIL kill)
C#CCn1c(=NC(=O)c2ccc(S(=O)(=O)N3CCc4ccccc4C3)cc2)sc2cc(S(N)(=O)=O)ccc21	KKLEB tox -53, CF NFkB inh 52, PPC-1+TRAIL kill 61
CCCCCC(O)CCCC(=O)O (centres undefined)	none (no result: PPC-1+TRAIL kill)
c1ccc(-c2noc(-c3ccc4ccccc4c3)n2)cc1	C8 TRAIL sens 55
Cc1cccc(C(=O)NCCN2CCN(c3ccccc3)CC2)c1	none
CN1C(=O)C2(NC(=O)c3ccccc3N2C)c2ccccc21 (centres undefined)	none
c1ccc(/N=C2\N=C(Nc3ccccn3)c3ccccc32)nc1	C8 TRAIL sens 48 (no result: PPC-1+TRAIL kill)
COc1ccccc1N1CCN(Cc2ccc(O)c3ncccc23)CC1	C8 TRAIL sens 65.2
CC(C)C[C@@H](CO)N(Cc1ccccc1)S(=O)(=O)N(Cc1ccccc1)[C@H](CO)CC(C)C	none (no result: PPC-1+TRAIL kill)
Cc1ccc(S(=O)(=O)/N=C2\C=C(Nc3cccc(C(=O)O)c3)C(=O)c3ccccc32)cc1	CF NFkB inh 98.2 (no result: PPC-1+TRAIL kill)
CCCCNc1c(-c2cccc(-c3ccc(OC)cc3)c2)nc2cc(C)ccn12	none (no result: PPC-1+TRAIL kill)
Cc1ccc(S(=O)(=O)/N=C2/C=C(Sc3ncn[nH]3)C(=O)c3ccccc32)cc1	KKLEB tox -58.5, CF NFkB inh 99.6, HIF-2a block 97.5
CCC(=O)NC(c1ccc(OC)cc1)c1cc(Cl)c2cccnc2c1O (centres undefined)	none (no result: PPC-1+TRAIL kill)
COc1cccc(CNC(=O)c2cccc(NC(=O)C3=C(C)OCCS3)c2)c1	none (no result: PPC-1+TRAIL kill)
O=[N+]([O-])c1ccc(O)c(/C=N/Nc2ccc(Cl)nn2)c1	KKLEB tox -81, CF NFkB inh 62
CSc1ncc(Cl)c(C(=O)Nc2sc3c(c2C(=O)NCc2ccco2)CCCC3)n1	none (no result: KKLEB tox, CF NFkB inh, C8 TRAIL sens, hiPSC survival, HIF-2a block)
Cc1cc(C)n(-c2ccc(C(=O)Nc3ccc(C)c(S(=O)(=O)N4CCOCC4)c3)cc2)n1	C8 TRAIL sens 53.2
COc1cccc(/C=N/Nc2nc(Nc3ccc([N+](=O)[O-])cc3)nc(N3CCCC3)n2)c1O	CF NFkB inh 97
COc1ccc(-c2cc3c(=O)n(CC(=O)NCCCN4CCC(N5CCCCC5)CC4)ncn3n2)cc1	none (no result: PPC-1+TRAIL kill)
COc1ccc(C(=S)N2CCN(c3cccc(Cl)c3)CC2)cc1	none
Cc1ccc(CN2C(=O)c3ccccc3NC2c2cc(Br)ccc2O)cc1 (centres undefined)	none (no result: PPC-1+TRAIL kill)
C/C=C(\C)C(=O)OC1CC(C)(C)C[C@H]2C3=CC[C@@H]4[C@@]5(C)CCC(O[C@@H]6O[C@@H](C(=O)O)[C@@H](O)C(O[C@@H]7OC[C@H](O)[C@@H](O)[C@@H]7O[C@@H]7OC(CO)C(O)[C@@H](O)[C@@H]7O)C6O[C@@H]6OC(CO)C(O)C(O)C6O)[C@@](C)(CO)[C@@H]5CC[C@]4(C)[C@]3(C)CC(O)[C@@]12CO (some centres undefined)	none (no result: PPC-1+TRAIL kill)
COc1ccccc1N=C(C)C1=C(O)CC(c2ccccc2)CC1=O (centres undefined)	CF NFkB inh 53
O=c1c2c3c(sc2nc2n1N=C(c1cccs1)CS2)CCCC3	PPC-1+TRAIL kill 78, C8 TRAIL sens 67
CN(C)c1ccc(C=c2c3ccccc3n3c2c2c([n+]3C)CCCC2)cc1	HIF-2a block 93 (no result: PPC-1+TRAIL kill)
